From PubChem BioAssay
D3 antag: blocks the human D3 dopamine receptor. D3R cells, DiscoveRx beta-arrestin luminescence, antagonist mode; active compounds read low. hit rate 2.5% among 360,000. max response, negative = inhibition, %. P35462. AID 652054; in the data active = max response below about -50%; inconclusive = no clear call, values can overlap the other calls; also: % is scaled to controls: 0 for no effect and ±100 for the full control effect
Target sequence (P35462 whole entry, looked up): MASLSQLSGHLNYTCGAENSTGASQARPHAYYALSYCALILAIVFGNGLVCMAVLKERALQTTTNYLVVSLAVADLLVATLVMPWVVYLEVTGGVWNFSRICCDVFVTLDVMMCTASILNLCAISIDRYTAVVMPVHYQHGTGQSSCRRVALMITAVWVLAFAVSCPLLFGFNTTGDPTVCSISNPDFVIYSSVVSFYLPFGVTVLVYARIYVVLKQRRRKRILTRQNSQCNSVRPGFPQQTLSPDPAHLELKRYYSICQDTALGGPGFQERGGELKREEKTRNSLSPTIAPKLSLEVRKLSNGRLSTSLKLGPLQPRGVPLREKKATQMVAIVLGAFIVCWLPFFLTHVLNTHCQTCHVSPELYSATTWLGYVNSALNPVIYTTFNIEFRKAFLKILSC
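Cells plated overnight at 1500 cells/well, then exposed to library compounds with dopamine controls for 90 minutes at 37 degrees C. DiscoveRx reagent added for 30–60 minutes at room temperature; luminescence read, quantitative HTS format.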
D3 ag: activates the human D3 dopamine receptor; P35462; D3R DiscoveRx beta-arrestin cells, luminescence, 90 min; max activation, %; hit rate 0.58% among 410,000; in the data active = max activation above about 30%; also: 0% is about no effect
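Cells at 1500/well, incubated overnight, then treated with pinned compounds (dopamine as control) for 90 min at 37 degrees C. DiscoveRx reagent added for 30 - 60 minutes at room temperature; luminescence read.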
IL1B secr inh: blocks inflammasome-driven IL-1 beta release. THP-1 LPS/ATP IL-1B secretion, AlphaLISA, 16 h; active compounds read low. activity change, % at 57.5 µM. hit rate 4.7% among 360,000. AID 743279; in the data active = activity change below about -50%; inconclusive = mostly about -30% to -49%; also: % is scaled to controls: 0 for no effect and ±100 for the full control effect
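THP-1 cells pretreated 1 hr with compounds (up to 57.5 uM final), then stimulated with LPS (250 ng/mL final) plus ATP (1.25 mM final); secreted IL-1B measured by AlphaLISA after 16 hr, decreased signal indicating inhibition.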
DT40 TDP1 CPT: DT40-hTDP1 cell growth loss with CPT | AID 686979 | hit rate 12% among 420,000 | Potency, µM (series often up to 46.2 µM), inactives show at the top dose activity change, negative = growth inhibition, usual class: inhibitors | chicken DT40 Tdp1-/-;hTDP1 cells + 20 nM CPT, ATP luminescence, 48 h; also: potency is read from the fitted curve at half-maximal effect; % is scaled to controls: 0 for no effect and ±100 for the full control effect; nearly all actives have a fitted effect of over 55% in size
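Chicken DT40 Tdp1-/- cells complemented with human TDP1, 400 cells/well, exposed to compounds plus 20 nM camptothecin for at least 48 h at 37 C; viability read as ATP content by CellTiter-Glo luminescence.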
ClpP mod: qHTS Assay for Activators of ClpP. ATP-dependent Clp protease proteolytic subunit (Bacillus subtilis (strain 168)), P80244. purified B. subtilis ClpP, FRET peptide cleavage, 20 min. Potency, µM (titrated, usually from 57.5 µM), for the others: at the highest dose activity change, negative = active. hit rate 1.9% among 340,000; active = well fitted falling curve with a large enough effect; inconclusive = small, poorly fitted or top-dose-only effect; inactive = no such curve, though single readings can be large or run the other way; also: potency is read from the fitted curve at half-maximal effect; the source files actives as falling curves though it sought activators and does not explain the sign; nearly all actives have a fitted effect of over 65% in size
Target sequence (P80244 whole entry, looked up): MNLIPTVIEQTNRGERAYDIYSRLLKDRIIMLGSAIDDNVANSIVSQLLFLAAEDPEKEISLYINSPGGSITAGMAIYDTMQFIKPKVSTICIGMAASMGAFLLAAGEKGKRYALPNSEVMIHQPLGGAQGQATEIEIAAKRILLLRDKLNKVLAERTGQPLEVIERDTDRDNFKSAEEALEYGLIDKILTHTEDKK
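ClpP 10 microg/mL final, pH 8 Tris/KCl buffer with BSA, glycerol, Tween-20; compound pinned in; FRET-FV substrate; RT 20 min; Ex320/Em430; ΔFRET vs ADEP 5.8 microM, DMSO, no enzyme.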
TDP1 cell noCPT: qHTS for Inhibitors of human tyrosyl-DNA phosphodiesterase 1 (TDP1): qHTS in cells in absence of CPT. DT40 Tdp1-/- hTDP1 cells, no CPT, ATP luminescence, 48 h. Potency, µM (series often up to 46.2 µM), for inactives: top-dose activity change, negative = growth inhibition, actives largely listed as inhibitors. hit rate 15% among 420,000. AID 686978, 2013; also: potency is read from the fitted curve at half-maximal effect; % is scaled to controls: 0 for no effect and ±100 for the full control effect; nearly all actives have a fitted effect of over 55% in size
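No-CPT arm: Tdp1-/-;hTDP1 DT40 cells (400/well) plus compounds, incubated ≥48 hr at 37 °C. Readout CellTiter-Glo luminescence.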
The depositor's hits bear a star; u = inconclusive; x = not tested or not shown. Only some compounds are listed: those with a hit (about 21% of all), similar ones and a draw of the others. Unless noted, calls follow the shape of the dose curve; as a rule, active = well fitted inhibition curve with a large enough effect; inconclusive = small, poorly fitted or top-dose-only effect; inactive = flat fitted curve, though single readings scatter.

SMILES | D3 antag | D3 ag | IL1B secr inh | DT40 TDP1 CPT | ClpP mod | TDP1 cell noCPT
CSCC(=O)N1CCCC(CNC(=O)c2ccc(-c3ccccc3)cc2)C1 (stereo unspecified) | 4 | 1 | -8 | 23µM* | x | 23µM*
Cc1ccnc2nc(C(=O)OCC(=O)Nc3ccccc3C(C)(C)C)nn12 | 37 | 1 | 0 | 4% | -2% | 10%
Cc1cc(OC(C)C(=O)NCc2ccncc2)c2c(C)c(C)c(=O)oc2c1 (stereo unspecified) | 17 | -6 | u | u | 3% | -28%
CCc1c(C)nc2ncnn2c1N1CCCC(C(=O)NCc2ccco2)C1 (stereo unspecified) | 16 | 15 | 7 | u | -2% | u
O=C(CCC1CCCN(C(=O)c2ccsc2)C1)N1CCN(c2ccccn2)CC1 (stereo unspecified) | 9 | -1 | 1 | u | -11% | -26%
COCC1CCN(C(=O)c2cc(COc3ccc4ncccc4c3)on2)CC1 | 3 | 11 | 33 | 3.7µM* | x | 8.2µM*
CCNC(=S)N(Cc1ccco1)Cc1cc2cc3c(cc2[nH]c1=O)OCCO3 | 0 | -1 | 46 | u | 28µM* | u
C=CCn1c(O)c(N=NC(=S)Nc2ccccc2F)c2ccccc21 | -23 | -24 | 77 | 4.1µM* | 2% | 2.6µM*
O=c1[nH]c2cc(Cl)c(Br)cc2o1 | 18 | 7 | 32 | 6% | 0% | -15%
CCOC(=O)C1(Cc2cccc(OC)c2)CCN(Cc2cc(OC)ccc2OC)CC1 | -7 | -10 | -67* | u | x | 16µM*
COc1ccc(Cl)cc1N(C)C(=O)Cc1noc2ccc(C)cc12 | x | -10 | x | 16µM* | -1% | 18µM*
O=C(c1ccccc1NS(=O)(=O)c1ccc(Br)cc1)N1CCOCC1 | 0 | -15 | -53* | -6% | 2% | 2%
Nc1cc(Cc2ccccc2)ccc1O | -17 | 4 | -25 | 23µM* | -3% | u
Cc1ccc(S(=O)(=O)c2nnn3c2nc(NC(C)C)c2cc(Cl)ccc23)cc1C | x | 5 | x | 14% | -4% | 2%
COc1cccc2sc(/N=C/N(C)C)nc12 | 25 | -10 | 1 | 5% | x | 7%
CC(=O)Nc1nnc(C)s1 | 5 | -4 | 9 | 1% | 1% | 0%
COC(=O)C1CCN(CC(=O)NC(=O)NC2CCCCC2)CC1 | 0 | 9 | 23 | -13% | x | -23%
CCOC(=O)c1c(C)[nH]c(C)c1S(=O)(=O)N1CCCC(C(=O)N2CCN(c3cc(C)ccc3C)CC2)C1 (stereo unspecified) | x | -3 | x | u | -1% | u
Cc1cccc2cc(CN(Cc3ccccc3)C(=S)NCCCN(C)C)c(=O)[nH]c12 | -3 | -12 | -85* | u | x | u
Cc1ccc(CN2CCN(/N=C/c3ccccc3)CC2)cc1 | -16 | -14 | -16 | 4% | x | -23%
O=C(NN1C(=O)C2CC=C(Cl)CC2C1=O)c1ccncc1 (stereo unspecified) | 11 | 5 | 8 | 5% | 1% | 10%
COC(=O)c1c(C)nn(-c2ccc(F)c(Cl)c2)c1-c1cc(C)on1 | 14 | 4 | -3 | 12µM* | x | 5.2µM*
CCOc1ccc(CNC(=O)C2CCN(C(=O)N3CC(CC)Oc4ccccc43)CC2)cc1 (stereo unspecified) | x | 9 | x | 15µM* | -2% | 23µM*
Cc1ccc(O)c(-c2cc(C(F)(F)C(F)F)nc(-c3ccccc3)n2)c1 | -20 | -4 | 11 | -11% | 25µM* | u
Cc1ccc2nc(-c3ccc(NC(=O)c4ccc(S(C)(=O)=O)cc4)cc3)sc2c1 | x | -6 | x | 21µM* | -11% | u
SMILES | D3 antag | D3 ag | IL1B secr inh | DT40 TDP1 CPT | ClpP mod | TDP1 cell noCPT
Cc1ccccc1OCc1nc2ccccc2c(=O)n1/N=C/c1cn[nH]c1-c1ccc(Br)cc1 | 101 | 4 | -23 | u | 24% | u
CCc1ccc(CNC(=O)c2cc(=O)[nH]c3ccc(S(=O)(=O)N4CCCCC4)cc23)cc1 | x | 2 | x | -2% | 0% | 5%
CCc1nc2n(n1)C(O)c1cc([N+](=O)[O-])ccc1S2 (stereo unspecified) | 16 | 2 | 2 | 3% | -2% | 0%
CCOC(=O)c1ccc(NC(=O)c2c(N)n(Cc3ccccc3)c(=O)[nH]c2=O)cc1 | 2 | -10 | 36 | 16µM* | -6% | -101%
Cc1cccc(NC(=O)Cn2c(=O)n(CCCCCC(=O)NCc3ccc4c(c3)OCO4)c(=O)c3sccc32)c1 | x | -4 | x | u | -6% | u
Cc1ccc(C)c(CN2C(=O)c3ccccc3S(=O)c3ccc(C(=O)NCCC4=CCCCC4)cc32)c1 (stereo unspecified) | x | -11 | x | 15µM* | -1% | 16µM*
Cc1nnc2ccc(-c3cccc(NC(=O)c4ccc(Br)o4)c3)nn12 | 58 | 17 | -65* | u | x | 23µM*
COc1cc2c(cc1NC(=O)CN(C)Cc1cccc(OC)c1OC)oc1ccccc12 | 27 | 17 | -14 | 21µM* | u | 13µM*
COCC(=O)N1CCC2(CCCN(Cc3cc(C(F)(F)F)cc(C(F)(F)F)c3)C2)CC1 | x | x | x | 1% | x | u
CC1(C(=O)NS(=O)(=O)c2ccc(Br)cc2)CCN1C(=O)CCc1cccs1 (stereo unspecified) | 10 | 6 | 31 | -22% | 0% | -2%
COc1ccc(CNC(=O)C(Cc2ccccc2)NS(=O)(=O)c2ccc3c(c2)CCN3C(C)=O)cc1 (stereo unspecified) | x | -6 | x | -1% | -3% | -13%
C[C@H](CO)N1C[C@H](C)[C@@H](CN(C)S(=O)(=O)c2ccc(F)cc2)Oc2ccc(NS(=O)(=O)c3ccccc3)cc2C1=O | 13 | -5 | -10 | 1% | 0% | -5%
CCN(C(=O)CSc1nc2ccccc2n1CC(=O)Nc1ccc(F)cc1F)c1ccccc1 | x | -13 | x | 23µM* | -1% | 15µM*
Clc1cccc[n+]1CCCCCC[n+]1ccccc1Cl | x | x | x | 35µM* | -3% | -98%
CC(=O)NC(c1ccc(F)c(F)c1)c1nc(-c2ccncc2)cs1 (stereo unspecified) | -15 | -13 | 11 | 18µM* | -4% | 15µM*
COc1cc(/C=N/Nc2ccccn2)ccc1O | u | -2 | 0 | -7% | x | -2%
